Structures are written as SMILES. For some assays here: Entries with a potency or affinity are not part of this list. Activity calls are given as the source filed them.

The values that follow come from PubChem BioAssay (NCATS).

The conditions of experiment [1]: Ebola virus entry assay, ratio channel.
The conditions of experiment [2]: Ebola virus entry assay, green channel fluorescence.
For experiment [3] the following is noted: Ebola virus entry assay, reporter ratio channel; AC50: Channel type: primary unless noted; outcome: Channel type: primary unless noted.
For experiment [4] the following is noted: Ebola virus entry assay, blue channel fluorescence.
The conditions of experiment [5]: Ebola virus entry assay, blue channel (ratio component).
For experiment [6] the following is noted: Ebola virus entry reporter assay, green channel fluorescence.
For experiment [7] the following is noted: Ebola virus entry cell assay, ratio channel.

As to `COC(=O)c1ccccc1C(=O)c1ccc(OCCN2CCCCC2)cc1`, the AC50 in experiment [1] and in experiment [3] was 14.1 µM (active) each time. Besides, in experiment [2], the outcome was inactive.

For `C[N+]1(C)CCCC(OC(=O)C(O)(c2ccccc2)c2ccccc2)C1` (stereo not drawn), the outcome in experiment [1], in experiment [2], in experiment [4], in experiment [3], in experiment [5] and in experiment [6] was inactive. Moreover, in experiment [7], the result was inactive.

For `c1ccc2c(CC3=NCCN3)cccc2c1`, the result in experiment [1] and in experiment [2] was inactive. Further, the AC50 in experiment [3] is 39.8 µM (active).

`C[C@]12CCC(=O)C=C1CC[C@H]1[C@@H]3CC[C@](O)(C(=O)CO)[C@@]3(C)C[C@H](O)[C@@]12F`: the outcome in experiment [1], in experiment [2], in experiment [4], in experiment [3], in experiment [5] and in experiment [6] was inactive. Further, the result in experiment [7] was inactive.

`CO[C@@]1(NC(=O)Cc2cccs2)C(=O)N2C(C(=O)O)=C(COC(N)=O)CS[C@@H]21`: the result in experiment [1], in experiment [2], in experiment [4], in experiment [3], in experiment [5] and in experiment [6] was inactive. For the same molecule, the outcome in experiment [7] was inactive.

Consider `NCC[C@H](O)C(=O)N[C@@H]1C[C@H](N)[C@@H](O[C@H]2O[C@H](CN)[C@@H](O)[C@H](O)[C@@H]2O)[C@H](O)[C@@H]1O[C@H]1O[C@H](CO)[C@@H](O)[C@H](N)[C@@H]1O`, for which the result in experiment [1], in experiment [2], in experiment [4], in experiment [3], in experiment [5] and in experiment [6] was inactive. Also, the outcome in experiment [7] was inactive.

On to `S=P(N1CC1)(N1CC1)N1CC1`, for which the result in experiment [1], in experiment [2], in experiment [4], in experiment [3], in experiment [5] and in experiment [7] was inactive.

`NC(N)=NC(=O)Cc1c(Cl)cccc1Cl`: the outcome in experiment [1], in experiment [2], in experiment [4], in experiment [3], in experiment [5] and in experiment [6] was inactive. In experiment [7], the result was inactive.

In the case of `NS(=O)(=O)c1cc(C2(O)NC(=O)c3ccccc32)ccc1Cl` (stereo not drawn), the result in experiment [1], in experiment [2], in experiment [4], in experiment [3], in experiment [5] and in experiment [7] was inactive.

For `O=C1CN=C(c2ccccc2)c2cc([N+](=O)[O-])ccc2N1`, the outcome in experiment [1], in experiment [2], in experiment [4], in experiment [3], in experiment [5] and in experiment [6] was inactive. Further, the result in experiment [7] was inactive.

Regarding `CC(C)=CCC/C(C)=C/CO`, the outcome in experiment [1], in experiment [2], in experiment [3] and in experiment [5] was inactive.

`CCCCC/C=C\C/C=C\C/C=C\C/C=C\CCCC(=O)NCC(=O)O`: the result in experiment [1], in experiment [2], in experiment [3] and in experiment [5] was inactive.

In the case of `COc1cc(-c2ccc(=O)[nH]n2)ccc1OC(F)F`, the outcome in experiment [1], in experiment [2], in experiment [3] and in experiment [5] was inactive.

For `CC(=O)c1cc2ccccc2s1`, the result in experiment [1], in experiment [2], in experiment [3] and in experiment [5] was inactive.

With `C[C@]12C=CC(=O)C=C1CC[C@@H]1[C@@H]2[C@@H](O)C[C@@]2(C)[C@H]1CC[C@]2(O)C(=O)CO`, the result in experiment [1], in experiment [2], in experiment [3] and in experiment [5] was inactive.

As to `CC(CN(C)C)C(C)(O)Cc1ccc(Cl)cc1` (stereo not drawn), the result in experiment [1] and in experiment [2] was inactive. In experiment [3], the AC50 was 28.2 µM (active).

For the molecule `O=C1CC[C@H](C(=O)N2CCCCC2)N1`, the result in experiment [1], in experiment [2], in experiment [3] and in experiment [5] was inactive.

Turning to `Cc1ccc(Cl)c(Nc2ccccc2C(=O)O)c1Cl`, the result in experiment [1], in experiment [2], in experiment [3] and in experiment [5] was inactive.

`CCN(CC)CCc1c[nH]c2ccccc12`: the outcome in experiment [1], in experiment [2] and in experiment [3] was inactive.

Turning to `Cc1ccc(-c2ncc(Cl)cc2-c2ccc(S(C)(=O)=O)cc2)cn1`, the result in experiment [1], in experiment [2], in experiment [3] and in experiment [5] was inactive.

Take `CN1CCN(c2c(F)cc3c(=O)c(C(=O)O)cn4c3c2SCC4)CC1`: the result in experiment [1], in experiment [2], in experiment [3] and in experiment [5] was inactive.

Regarding `O=C(O)c1cc(-c2ccccc2)nc2ccccc12`, the result in experiment [1], in experiment [2], in experiment [3] and in experiment [5] was inactive.

For `Nc1ccc(C(=O)Oc2ccccc2)c(O)c1`, the result in experiment [1], in experiment [2], in experiment [3] and in experiment [5] was inactive.

In the case of `Cc1ccccc1OCC(O)CO` (stereo not drawn), the outcome in experiment [1], in experiment [2], in experiment [3] and in experiment [5] was inactive.

With `O=[N+]([O-])c1ccc(/C=N\O)o1`, the result in experiment [1], in experiment [2], in experiment [3] and in experiment [5] was inactive.

For `C[N+](C)(C)CCCCCC[N+](C)(C)C`, the outcome in experiment [1], in experiment [2], in experiment [3] and in experiment [5] was inactive.

For `CCN[C@@H](C)Cc1cccc(C(F)(F)F)c1`, the result in experiment [1], in experiment [2], in experiment [3] and in experiment [5] was inactive.

With `Cc1ccc(-c2ccccc2C#N)cc1`, the result in experiment [1], in experiment [2], in experiment [3] and in experiment [5] was inactive.

In the case of `CN(C)CCOC(=O)COc1ccc(Cl)cc1`, the outcome in experiment [1], in experiment [2], in experiment [3] and in experiment [5] was inactive.

Regarding `O=C(NC(Cc1cc(=O)[nH]c2ccccc12)C(=O)O)c1ccc(Cl)cc1` (stereo not drawn), the result in experiment [1], in experiment [2], in experiment [3] and in experiment [5] was inactive.

Turning to `CC(CC(C#N)(c1ccccc1)C(C)C)N(C)C` (stereo not drawn), the result in experiment [1], in experiment [2], in experiment [3] and in experiment [5] was inactive.

On to `CC(C)OP(=O)(CP(=O)(OC(C)C)OC(C)C)OC(C)C`, for which the outcome in experiment [1], in experiment [2], in experiment [3] and in experiment [5] was inactive.

On to `CO[C@@]1(NC(=O)CSC[C@@H](N)C(=O)O)C(=O)N2C(C(=O)O)=C(CSc3nnnn3C)CS[C@@H]21`, for which the outcome in experiment [1], in experiment [2], in experiment [3] and in experiment [5] was inactive.

`O=C(CCN1CCC(c2ccccc2)C1)c1ccc2c(c1)OCCO2` (stereo not drawn): the outcome in experiment [1], in experiment [2], in experiment [3] and in experiment [5] was inactive.

For the molecule `O=c1[nH]c2ccccc2n1C1CCNCC1`, the outcome in experiment [1], in experiment [2], in experiment [3] and in experiment [5] was inactive.
